Rin1-Abl PPI inh = blocks binding of human Rin1 to Abl; TR-FRET Rin1/Abl binding, biochemical; actives 0.4% (n = 360,000); inhibition, % at 7.35 µM; in the data active means inhibition above about 5%, passing the limit was not always enough
MBD2 DNA inh = MBD2-methylated oligo binding inhibition. Q9UBB5. TR-FRET, MBD2 binding to methylated oligonucleotide. inhibition, % at 4.4 µM. actives 0.31% (n = 370,000); in the data active means inhibition above about 13%
Target sequence (Q9UBB5 whole entry, looked up): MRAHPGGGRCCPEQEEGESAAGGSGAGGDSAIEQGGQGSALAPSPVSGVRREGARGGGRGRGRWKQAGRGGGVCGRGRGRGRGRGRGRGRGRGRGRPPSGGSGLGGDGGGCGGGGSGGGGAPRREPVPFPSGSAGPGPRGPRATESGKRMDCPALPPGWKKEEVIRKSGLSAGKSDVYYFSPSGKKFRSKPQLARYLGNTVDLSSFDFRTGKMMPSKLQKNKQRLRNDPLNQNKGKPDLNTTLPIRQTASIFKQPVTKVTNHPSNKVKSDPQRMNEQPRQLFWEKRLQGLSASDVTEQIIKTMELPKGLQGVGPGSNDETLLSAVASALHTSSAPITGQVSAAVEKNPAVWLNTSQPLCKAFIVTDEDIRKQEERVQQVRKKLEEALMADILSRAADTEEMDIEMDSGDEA
TCR CD3 inh = blocks the human TCR-CD3 interaction; TAMRA-labeled TCR probe fluorescence, biochemical; inhibition, % at 9.4 µM; actives 0.37% (n = 360,000); AID 651800; in the data active means inhibition above about 19%;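 further: recombinant mutant TCR 2C K166C tagged with TAMRA read by polarization; 0% = receptor in buffer alone and 100% = receptor with positive control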
UHRF1 binding = human UHRF1 methylated DNA binding inhibitors; Q96T88; UHRF1 binding to methylated oligo, TR-FRET; inhibition, % at 4.4 µM; actives 0.75% (n = 370,000); in the data active means inhibition above about 21%;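 further: UHRF1 SRA domain binding a hemimethylated CpG hairpin DNA probe; 0% = median of test compound wells and 100% = reference inhibitor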
LEDGF integ inh = blocks HIV-1 LEDGF/p75-dependent DNA integration | TR-FRET IN-LEDGF/p75 DNA integration, Eu/Cy5 | inhibition, % at 3.7 µM | actives 0.64% (n = 370,000) | AID 743269;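 active means inhibition above the screen-wide mean plus 3 SD, cut at about 13% in these data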;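 further: signal is the Cy5 over europium emission ratio at 671 and 618 nm; 0% = plate median of compound wells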
Rin1-Abl confirm = Rin1-Abl interaction inhibition confirmation | actives 49% (n = 1,300) | TR-FRET Rin1-Abl binding, purified proteins | shares compounds with Rin1-Abl PPI inh | inhibition, % at 7.35 µM
GFP quench = counter-screen for Rin1-Abl inhibitors: GFP fluorescence quenchers; shares compounds with Rin1-Abl PPI inh; inhibitors/quenchers counterscreen; inhibition, % at 6.75 µM; actives 8.5% (n = 1,300); AID 602125;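 further: ABL1-eGFP fusion protein alone without its partner RIN1-SBP; 0% = protein with vehicle and 100% = wells lacking protein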
GFP quench DR = GFP fluorescence interference dose response; shares compounds with Rin1-Abl PPI inh; GFP fluorescence interference/quenching counterscreen; IC50, µM; 230 tested, under 10 active; AID 602182; call rule not given here;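 further: ABL1-eGFP fusion protein alone without its RIN1 binding partner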
Active calls of the source: *. An excerpt weighted towards active compounds, which were near 2% of everything screened. Unless noted, no stated cut-off is given here; in the data, active means inhibition above about 6.5%; inactive means the rest.

For COc1ccc(-n2c(Cc3cccn3C)nnc2SCC(=O)Nc2cccc(NC(C)=O)c2)cc1 the results were Rin1-Abl PPI inh 9.1*, MBD2 DNA inh -0.4, TCR CD3 inh -8.6, UHRF1 binding 6.0, LEDGF integ inh 3.6, Rin1-Abl confirm -2.7 and GFP quench -0.5.
Screening CCc1nc2nc(C)c(NS(=O)(=O)c3ccc(CC(C)C)cc3)c(=O)n2[nH]1 returned Rin1-Abl PPI inh 8.2*, MBD2 DNA inh 1.9, TCR CD3 inh 0.6, UHRF1 binding 0.5, LEDGF integ inh 3.3, Rin1-Abl confirm 2.2 and GFP quench 0.5.
CCCCn1c(N)c(N(CCOC)C(=O)C2CCN(S(=O)(=O)c3ccc(F)cc3)CC2)c(=O)[nH]c1=O was read as Rin1-Abl PPI inh 0.4, MBD2 DNA inh -6.6, TCR CD3 inh 0.5, UHRF1 binding 0.9 and LEDGF integ inh 5.5.
For N#Cc1nnn(-c2ccc(Cl)cc2)c1N the results were Rin1-Abl PPI inh -0.6.
Screening Cc1ccc(C)c(SCC(=O)OCC(=O)Nc2ncc(C(F)(F)F)cc2Cl)c1 returned Rin1-Abl PPI inh 9.1*, MBD2 DNA inh -5.5, TCR CD3 inh -0.2, UHRF1 binding -2.4, LEDGF integ inh 4.3, Rin1-Abl confirm -0.5 and GFP quench 0.5.
`C#CCNC(=O)C[C@H]1C[C@@]2(C(=O)OC)C(=C[C@H](C(C)(C)C)O[C@@H]2C)N(CCC2=CCCCC2)C1=O` gave MBD2 DNA inh 4.4, TCR CD3 inh -0.8, UHRF1 binding 0.7 and LEDGF integ inh -2.5.
Screening CCOC(=O)c1c(NC(=O)CN(C)C2CCN(C)CC2)sc(C(=O)Nc2ccccc2)c1C returned Rin1-Abl PPI inh 7.6*, MBD2 DNA inh -5.0, TCR CD3 inh -2.4, UHRF1 binding -1.1, LEDGF integ inh 0.3, Rin1-Abl confirm -1.0 and GFP quench -0.5.
Screening CCCCOCCCNC(=O)C[C@@H]1C[C@]2(C(=O)OCC)CCC3=C2N(CCC3)C1=O returned MBD2 DNA inh -5.3, UHRF1 binding -0.2 and LEDGF integ inh 3.7.
Screening CN(C)CCNc1ncnc2c1sc1nc(N3CCOCC3)c3c(c12)CC(C)(C)SC3 returned Rin1-Abl PPI inh 27.0*, MBD2 DNA inh 2.8, TCR CD3 inh 2.7, UHRF1 binding -0.1, LEDGF integ inh 1.6, Rin1-Abl confirm 25.9*, GFP quench 2.0 and GFP quench DR >67.5.
For O=C(c1cc(=O)c2ccccc2o1)N(Cc1ccccc1)C1CCS(=O)(=O)C1 (stereo not drawn) the results were Rin1-Abl PPI inh 0.0, MBD2 DNA inh -5.1, TCR CD3 inh 2.5, UHRF1 binding -0.8 and LEDGF integ inh -1.6.
Screening C#CCOC(=O)CCCC(=O)NCCCCCCCC returned Rin1-Abl PPI inh 6.6*, MBD2 DNA inh -1.2, TCR CD3 inh 2.4, UHRF1 binding -0.6, LEDGF integ inh -3.6, Rin1-Abl confirm -0.2 and GFP quench 0.0.
For COc1ccc(S(=O)(=O)N2CCCCCC2)cc1C(=O)Nc1ccc(C(=O)N(C)C)cc1 the results were Rin1-Abl PPI inh 37.8*, MBD2 DNA inh -2.1, TCR CD3 inh 6.3, UHRF1 binding -0.4, LEDGF integ inh -0.1, Rin1-Abl confirm 43.1*, GFP quench 1.1 and GFP quench DR >67.5.
Screening CCCCC1CCc2[nH]nc(C(=O)O)c2C1 (stereo not drawn) returned Rin1-Abl PPI inh 2.4, MBD2 DNA inh -0.8, TCR CD3 inh 1.6, UHRF1 binding 1.5 and LEDGF integ inh 0.2.
For COCCN(C(=O)CSc1ncccn1)c1c(N)n(Cc2ccccc2)c(=O)[nH]c1=O the results were Rin1-Abl PPI inh -1.6, MBD2 DNA inh -1.0, TCR CD3 inh 6.0, UHRF1 binding -1.2 and LEDGF integ inh -0.8.
`Cc1ccccc1-n1c(SCC(=O)NC2CC2)nc2ccccc2c1=O` gave Rin1-Abl PPI inh 10.3*, MBD2 DNA inh -4.3, TCR CD3 inh -3.7, UHRF1 binding 3.3, LEDGF integ inh 7.3, Rin1-Abl confirm 0.0 and GFP quench -0.5.
Screening COC(=O)c1sccc1NC(=O)COc1ccccc1Cl returned Rin1-Abl PPI inh 7.4*, MBD2 DNA inh -2.2, TCR CD3 inh 6.2, UHRF1 binding -4.0, LEDGF integ inh 1.8, Rin1-Abl confirm -1.8 and GFP quench 0.5.
For CN(C(=O)c1cccc(NC(=O)Cc2ccc(NC(=O)C3CCN(C(=O)CCc4ccccc4)CC3)cc2)c1)C1CCCC1 the results were MBD2 DNA inh -5.0, TCR CD3 inh 5.8, UHRF1 binding -2.0 and LEDGF integ inh 5.1.
Screening O=C1N(c2cccc(Cl)c2)C(c2ccccc2)N2CCCN12 (stereo not drawn) returned Rin1-Abl PPI inh 17.1*, MBD2 DNA inh -3.3, TCR CD3 inh 0.3, UHRF1 binding 6.8, LEDGF integ inh 2.8, Rin1-Abl confirm 24.4*, GFP quench -1.1 and GFP quench DR >67.5.
Screening COc1cccc(NC(=O)CNc2cc(S(=O)(=O)N3CCOCC3)ccc2N2CCCC2)c1 returned Rin1-Abl PPI inh -1.1, MBD2 DNA inh 0.8, TCR CD3 inh -1.8, UHRF1 binding 4.3 and LEDGF integ inh -0.7.
For COC(=O)C1C(=O)C=C(Nc2ccc(F)cc2)CC1c1ccc(OC)cc1 (stereo not drawn) the results were Rin1-Abl PPI inh 6.4*, MBD2 DNA inh -0.2, TCR CD3 inh 0.6, UHRF1 binding -3.3, LEDGF integ inh -4.0, Rin1-Abl confirm -2.5 and GFP quench 0.2.
Cc1ccc(C(C(=O)NCC2CCCO2)N(C(=O)c2snc(C(N)=O)c2N)c2ccc3c(c2)OCCO3)cc1 (stereo not drawn) was read as Rin1-Abl PPI inh 12.9*, MBD2 DNA inh 1.0, TCR CD3 inh 3.0, UHRF1 binding -1.6, LEDGF integ inh 1.5, Rin1-Abl confirm 13.5* and GFP quench -2.1.
`CC(=O)CCS(=O)(=O)c1ccc(NC(C)=O)cc1` gave Rin1-Abl PPI inh 2.7, MBD2 DNA inh -1.2, TCR CD3 inh -0.6, UHRF1 binding 3.1 and LEDGF integ inh -1.8.
`CCc1nc2c(OCC(=O)C(C)(C)C)cccn2c1N(C)C(=O)COc1ccccc1` gave Rin1-Abl PPI inh -2.4, MBD2 DNA inh -4.9, TCR CD3 inh -4.2, UHRF1 binding -2.1 and LEDGF integ inh -1.3.

Assay outcomes from PubChem BioAssay.
